Experimental data: PubChem BioAssay AID485344 (National Center for Advancing Translational Sciences (NCATS), 2010)
Among all 340,000 compounds or so, about 6,900 (2%) were called active. This is one part of a sample in which actives are shown more often than they occur. Unmarked numbers belong to inactive results. No stated cut-off is given here; in the data, active means inhibition above about 30%; inactive means below that, where a call was filed.

target: D(2) dopamine receptor (Homo sapiens) (UniProt P14416); test: HTS Assay for Allosteric Antagonists of the Human D2 Dopamine Receptor: Primary Screen for Antagonists; conditions: HEK293 TREx D2 cells, calcium flux, dopamine EC80; at 10 µM; stronger effect = higher value; further: 0% is about no effect
Method in brief: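 Antagonism is scored as inhibition of an EC80 dopamine-evoked calcium signal in a force-coupled, tetracycline-inducible HEK293 T-REx D2 line, with compound present 180 s before agonist.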

Chain of D(2) dopamine receptor (Homo sapiens) (P14416 whole entry, looked up): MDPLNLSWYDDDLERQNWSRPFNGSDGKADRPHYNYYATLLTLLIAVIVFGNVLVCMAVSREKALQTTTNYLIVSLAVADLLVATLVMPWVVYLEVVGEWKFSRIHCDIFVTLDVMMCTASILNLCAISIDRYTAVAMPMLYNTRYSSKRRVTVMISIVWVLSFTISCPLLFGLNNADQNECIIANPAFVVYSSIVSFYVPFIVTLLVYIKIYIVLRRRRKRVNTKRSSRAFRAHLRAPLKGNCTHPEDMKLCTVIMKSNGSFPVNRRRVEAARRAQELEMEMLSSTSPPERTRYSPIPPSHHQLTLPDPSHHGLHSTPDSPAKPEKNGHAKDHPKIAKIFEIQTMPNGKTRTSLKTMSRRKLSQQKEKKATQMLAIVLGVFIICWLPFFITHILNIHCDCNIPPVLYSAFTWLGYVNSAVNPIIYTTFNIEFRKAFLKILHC

| Compound | inhibition |
| --- | --- |
| CCOC(=O)COc1ccc([N+](=O)[O-])cc1 | 5.2% |
| COc1cccc(C2=CC(=O)C[C@H](c3ccc(F)cc3)C2)c1OC | 2.64% |
| COC(=O)[C@@H](NC(=O)Nc1cc(Cl)ccc1C)C(C)C | 18.4% |
| CCOC(=O)c1ccc(NC(=O)C2CC(=O)Nc3nc4ccccc4n32)cc1 (centres undefined) | -12.3% |
| Cc1ccsc1C(=O)NCCc1ccco1 | 11.7% |
| CN(Cc1cccs1)C(=O)CN1C(=O)c2ccccc2S1(=O)=O | -30.6% |
| COc1ccccc1C(=O)NCC(=O)NCCSc1ccc(Br)cc1 | -18.2% |
| Cc1ccc(C)c(OCC(=O)N2CCN(C(=O)c3ccco3)CC2)c1 | -1.29% |
| CC1CCCCC1NC(=O)NC(=O)COC(=O)C1=NN(c2ccccc2)C(=O)CC1 (centres undefined) | -16.5% |
| O=CN1CCN(C(=O)c2ccc(Br)o2)CC1 | -1.93% |
| Cc1ccc(C(=O)OC(C)CN2CCOCC2)cc1 (centres undefined) | 12.8% |
| CC(=O)C1=C(C)NC(=O)NC1c1cc(Br)ccc1OCC#N (centres undefined) | -0.972% |
| CC1CC(C)CN(CCOc2cccc3ccccc23)C1 (centres undefined) | 55.1% (active) |
| COc1cc2[nH]c(=O)n(CCC(=O)NC3CCN(Cc4ccccc4)CC3)c(=O)c2cc1OC | -8.24% |
| NC(=O)c1ccc(NC(=O)COC(=O)c2ccc([N+](=O)[O-])cc2)cc1 | -23.5% |
| COC(=O)CNS(=O)(=O)c1ccc(OC)cc1 | 6.78% |
| O=C(CNC(=O)C1COc2ccccc2O1)N/N=C/c1cc(Br)c(O)c(Br)c1 (centres undefined) | 7.94% |
| Cc1ccc(NC(=O)NC(=O)c2ccccc2)cc1F | -2% |
| Cc1ccc(S(=O)(=O)Cc2cc(-c3ccc(Cl)cc3)no2)cc1 | -17% |
| COc1ccc(F)cc1C(=O)COC(=O)c1n[nH]c(=O)c2ccccc12 | -10.9% |
| CC(C)C[C@H](NC(=O)Nc1cccc(C(F)(F)F)c1)C(=O)O | 7.87% |
| CCn1cc(C(=O)NCc2ccc3c(c2)OCO3)c2cc(OC)c(OC)cc2c1=O | -9.78% |
| COc1cc(OC)cc(C(=O)NC(=S)N2CCN(c3ccc(C(F)(F)F)cc3[N+](=O)[O-])CC2)c1 | 30% (active) |
| O=C(c1cc(-c2ccco2)nc2ccccc12)N(Cc1nnc(-c2ccc(Cl)cc2)o1)C1CC1 | -3.48% |

| Compound | inhibition |
| --- | --- |
| CN(C)S(=O)(=O)c1ccc(C(=O)NCC2(N3CCOCC3)CCCCC2)cc1 | 8.22% |
| O=C(CCN1CCN(c2ccccc2)CC1)NNC(=S)Nc1ccccc1 | 61.2% (active) |
| COc1ccc(/C=C(\NC(=O)c2ccc(OC)c(OC)c2)C(=O)NCCc2c[nH]c3ccccc23)cc1 | -6.61% |
| CCc1nn(CC(=O)N2CCN(CC)CC2)c(=O)c2cccn12 | 1.45% |
| COc1ccc(OC)c(Nc2nc(-c3ccc(O)c(O)c3)cs2)c1 | -3.66% |
| COc1ccc(N2CCN(C(C)=C3C(=O)c4ccccc4C3=O)CC2)cc1 | 14.9% |
| CN(CC(=O)Nc1ccc(F)cc1)CC(=O)Nc1ccc(Cl)c(S(=O)(=O)N2CCOCC2)c1 | -2.29% |
| Cc1ccc(-c2nn(-c3ccccc3)cc2/C=N/NC(=O)c2ccc3c(c2)OCO3)cc1 | 31.8% (active) |
| Cc1cc(NC(=O)c2cnn3cccnc23)n(-c2ccccc2)n1 | 5.9% |
| Cc1ccnc(Nc2nc3ccccc3s2)n1 | 39.5% (active) |
| COc1ccc(CCNCc2c(-c3ccccc3)n(C)c3ccccc23)cc1 | 45.6% (active) |
| O=C(CCNS(=O)(=O)c1ccccc1C(F)(F)F)Nc1ccncc1 | -6.21% |
| Cc1ccc(S(=O)(=O)NCCC(=O)NCc2ccc(Cl)cc2)cc1C | -19% |
| COCCn1c(C)cc(C(=O)CSc2nnc(C3CC3)n2C2CC2)c1C | -24.6% |
| CCCc1nnc(NC(=O)CN2C(=O)c3ccccc3S2(=O)=O)s1 | 2.63% |
| CCOC(=O)N1CCN(c2c(NCCN3CCN(c4ccccc4F)CC3)c(=O)c2=O)CC1 | -8.27% |
| COc1ccc(CCC(C)N2CCc3ccccc3C2)cc1 (centres undefined) | 55% (active) |
| Cc1ccc(C(=O)OCC(=O)NCc2cc(C)c(O)c(C)c2)cc1S(=O)(=O)N1CCCCC1 | 14.2% |
| CN(CC(=O)Nc1ccc(F)c(F)c1F)C(=O)C1CC(=O)N(C2CCCC2)C1 (centres undefined) | -11.5% |
| NC(=O)c1ccsc1NC(=O)COC(=O)COc1ccc(C=O)cc1 | 0.0079% |
| CCc1ccc(NC(=O)Cn2ncn3c(cc4ccccc43)c2=O)cc1 | 12.2% |
| CCOC(=O)c1nnn(-c2nonc2OC)c1-c1ccccc1 | 1.66% |
| Nn1c(SCC(=O)NC2CCCC2)nnc1-c1ccccc1F | -13.5% |
| COC(=O)CCNc1ccc2c(c1)OCCO2 | 0.987% |

| Compound | inhibition |
| --- | --- |
| Cc1ccc(S(=O)(=O)N2CCOCC2)cc1NC(=O)COC(=O)c1cnccn1 | -7.64% |
| CCN(CC)C(=O)CN(c1cccc([N+](=O)[O-])c1)S(=O)(=O)c1ccccc1 | -8.71% |
| CC(C)(C)NC(=O)C(c1ccc(Cl)cc1)N(CCO)C(=O)c1snc(C(N)=O)c1N (centres undefined) | -7.69% |
| CC(=O)NC1CC2CCCC(C1)N2CC(=O)Nc1ccccc1 (centres undefined) | 14.7% |
| Cc1cccc(NS(=O)(=O)c2cccc(C(=O)NNC(=O)c3ccccc3O)c2)c1 | -12.1% |
| CC(OC(=O)/C=C/c1ccccc1)C(=O)NC1CCCCC1C (centres undefined) | -2.14% |
| OCCNCCOc1ccc(Cl)c(Cl)c1 | 33.4% (active) |
| OCC[C@H]1C[C@H](O)[C@@H](O)[C@]2(CCc3ccccc3O2)O1 | 4.64% |
| CCc1ccc(S(=O)(=O)Nc2cc3c(cc2N2CCCCC2)n(C)c(=O)c(=O)n3C)cc1 | 4.98% |
| CC(=O)Nc1cccc(C(=O)OCC(=O)Nc2nnc(-c3ccccc3)o2)c1 | -0.603% |
| Nc1nnc(SCCN2C(=O)c3ccccc3S2(=O)=O)s1 | 49.1% (active) |
| CNC(=O)C(NC(=O)c1ccccc1)=C(C)C | -6.51% |
| OC(CNCCc1ccc(Cl)cc1Cl)COc1ccccc1 (centres undefined) | -28.1% |
| COc1cccc(C(=O)NNC(=O)c2cccc(F)c2)c1 | 0.993% |
| COCCN(CCOC)C(=S)Nc1ccccc1Cl | 3.22% |
| CC(C)(c1ccccc1)c1ccc(OCCN2CCCC2)cc1 | 0.0464% |
| O=C(NCCCN1CCN(c2ccc(F)cc2)CC1)Nc1ccc([N+](=O)[O-])cc1 | 45.2% (active) |
| NC(=O)NC(CC(=O)NNC(=O)c1ccccn1)c1ccc(Cl)cc1 (centres undefined) | 35.3% (active) |
| CCOC(=O)C1=C(C)NC2=C(C(=O)CC(C)(C)C2)C1c1ccsc1 (centres undefined) | -9.11% |
| CC(Oc1ccc(Br)cc1)C(=O)NC1CCCCCC1 (centres undefined) | -1.39% |
| Cc1cc(C(=O)Nc2ccc(C)c(S(=O)(=O)N3CCOCC3)c2)c2ccccc2n1 | 3.28% |
| Cc1cccc2c1N(CC(=O)OC(C)C)C(=O)C2=O | 0.945% |
| O=C(NCc1ccccc1CN1CCCC1)C1CCN(S(=O)(=O)c2ccc(Cl)cc2)CC1 | 9.19% |
| CCN1CCN(CCCCOc2ccccc2F)CC1 | 3.79% |

| Compound | inhibition |
| --- | --- |
| CCN(CC)S(=O)(=O)c1ccc(N2CCOCC2)c(NC(=O)c2ccc(=O)n(C)n2)c1 | -40.6% |
| COc1ccc(/C=C/CN2CCCC(C(=O)c3cc(F)ccc3F)C2)cc1 (centres undefined) | 34.2% (active) |
| O=C(NCCc1ccc(F)cc1)c1ccc2nccnc2c1 | -19% |
| Cc1ccccc1-c1cc(C(=O)NCc2cccs2)n(CC2CC(c3cccnc3)=NO2)n1 (centres undefined) | 37.9% (active) |
| CC(C)Oc1ccc(C(=O)NCC(=O)Nc2ccc3c(c2)CCC3)cc1 | -1.68% |
| CCOC(=O)[C@H]1[C@H]2COc3ccc(Cl)cc3[C@@H]2N2C(=O)c3cc(C)ccc3NC(=O)[C@@]12C | -4.21% |
| CCN(CC(=O)Nc1ccccc1C(=O)NC1CC1)Cc1cccs1 | 0.568% |
| CC(C)CNC(=O)c1cc(-c2ccc(Br)cc2)on1 | -7.31% |
| Cc1cccc(NC(=O)C2CCCN(C(=O)Nc3ccc(F)cc3)C2)c1C (centres undefined) | 36% (active) |
| COc1ccc(OC)c(NC(=S)N2CCc3ccccc3C2)c1 | 16.6% |
| COc1cccc(OCc2cc(C(=O)N3CCN(C(=O)c4ccco4)CC3)no2)c1 | -3.13% |
| O=C(OCC(=O)N1CCCC1)c1ccc(Cl)nc1 | -5.57% |
| O=C(CCC(=O)c1cccs1)NCc1ccccc1 | 34.9% (active) |
| CC(O)CNCCOc1cccc(Oc2ccccc2)c1 (centres undefined) | -19.3% |
| Cc1ccc(N2CC(C(=O)Nc3cc(Cl)ccc3-n3cncn3)CC2=O)cc1 (centres undefined) | -16.3% |
| Cc1ccc(-c2c[n+](CC(=O)Nc3ccccc3)c3n2CCC3)cc1 | 7.8% |
| Cc1c(C)c2c(OCC(=O)NCCCO)cc3c(c2oc1=O)CCC(C)(C)O3 | -0.698% |
| O=S(=O)(c1ccc(Br)cc1)c1nc(-c2ccccc2)oc1N1CCOCC1 | 15.8% |
| COc1ccc(Cl)cc1NC(=O)COc1ccc2c(c1)OCO2 | 7.9% |
| Cc1ccc2cc(CCNC(=O)c3c(-c4ccccc4Cl)noc3C)c(=O)[nH]c2c1 | 34% (active) |
| NS(=O)(=O)c1ccc(NC(=O)COC(=O)c2ccco2)cc1 | 38.5% (active) |
| CCOC(=O)C1(CC2CCCCO2)CCN(Cc2nc(-c3cccs3)oc2C)CC1 (centres undefined) | 69.3% (active) |
